Laboratory results: PubChem BioAssay (NCI)
Several values for one entry are separate records, joined by “and”; a condition that tells them apart may be missing. Identical values can stand only once. About 83,000 compounds went through this panel and 20% of them were active in at least one assay; those are over-represented in the sample as a whole.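 Single-dose data. Exposure time 48 hours. Values below 10 considered active.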 Activity calls are given as the source filed them.

Legend:
Assay in all cases: NCI-60 one-dose screen, 48 h (100 = growth as untreated, 0 = no growth, -100 = all killed)
Conditions in all cases: 10 µM unless noted
NCI-H23 lung = tested on: NCI-H23 lung
NCI-H226 lung = tested on: NCI-H226 lung
NCI-H322M lung = tested on: NCI-H322M lung
HOP-62 NSCLC = tested on: HOP-62 NSCLC
NCI-H460 lung = tested on: NCI-H460 lung
HOP-92 NSCLC = tested on: HOP-92 NSCLC
NCI-H522 lung = tested on: NCI-H522 lung
A549/ATCC NSCLC = tested on: A549/ATCC NSCLC
786-0 renal = tested on: 786-0 renal
COLO 205 colon = tested on: COLO 205 colon

Measured: growth

COC(=O)c1ccc(-c2c(-c3ccccc3)c(F)c3oc(C(=O)OC)c(N)c3c2-c2ccccc2)cc1
inactive: NCI-H23 lung 87% | NCI-H226 lung 100% | NCI-H322M lung 97.1% | HOP-62 NSCLC 94% | NCI-H460 lung 99.7% | HOP-92 NSCLC 85.1% | NCI-H522 lung 83.4% | A549/ATCC NSCLC 98.9% | 786-0 renal 103% | COLO 205 colon 99.7%

COc1ccc(OC)c(Cn2cc(C#N)c(N)c2C(=O)c2ccc(Br)cc2)c1
active: NCI-H522 lung -29%
inactive: NCI-H23 lung 54.4% | NCI-H226 lung 64.9% | NCI-H322M lung 85.8% | HOP-62 NSCLC 40.2% | NCI-H460 lung 41.8% | HOP-92 NSCLC 55.7% | A549/ATCC NSCLC 46.4% | 786-0 renal 63.9% | COLO 205 colon 30.4%

CC(=O)Nc1cccc(-n2c(COc3ccc(Br)cc3)nc3ccccc32)c1
inactive: NCI-H23 lung 94% and 107% | NCI-H226 lung 76.2% and 107% | NCI-H322M lung 103% and 104% | HOP-62 NSCLC 119% and 114% | NCI-H460 lung 105% and 107% | HOP-92 NSCLC 90% and 108% | NCI-H522 lung 97.1% and 108% | A549/ATCC NSCLC 115% and 108% | 786-0 renal 115% and 103% | COLO 205 colon 108% and 124%

COc1ccc(NC(=O)Cn2c(/C=C/c3ccc([N+](=O)[O-])cc3)nc3ccccc3c2=O)cc1
inactive: NCI-H23 lung 34.9% | NCI-H226 lung 21.2% | NCI-H322M lung 70.2% | HOP-62 NSCLC 33.2% | NCI-H460 lung 42.3% | NCI-H522 lung 73% | A549/ATCC NSCLC 75.9% | COLO 205 colon 85.3%
active: HOP-92 NSCLC -12% | 786-0 renal 9.31%

Cc1ccc(/C=C/C(=O)c2ccc(S(=O)(=O)NCCNc3nc(N(C)C)nc(N4CCOCC4)n3)cc2)cc1
inactive: NCI-H23 lung 95% | NCI-H226 lung 91.7% | NCI-H322M lung 93.7% | HOP-62 NSCLC 114% | NCI-H460 lung 103% | HOP-92 NSCLC 93.2% | NCI-H522 lung 72.3% | A549/ATCC NSCLC 80.4% | 786-0 renal 73% | COLO 205 colon 114%

O=C1C=CC(=CC=C2N(Cc3ccc4ccccc4c3)c3ccccc3N2Cc2ccc3ccccc3c2)C=C1
5.96% (active) and 26.9% (inactive): NCI-H23 lung
active: HOP-92 NSCLC 3.18% and -22.2% | COLO 205 colon -29.1% and 0.579%
-12.5% (active) and 17.7% (inactive): NCI-H522 lung
inactive: NCI-H226 lung 47.1% and 48% | NCI-H322M lung 49.3% and 59.1% | HOP-62 NSCLC 37.3% and 45.3% | NCI-H460 lung 15.7% and 10.4% | A549/ATCC NSCLC 30.5% and 46.4% | 786-0 renal 51.2% and 69.2%

COC(=O)c1cc(C(C)=O)n2c3ccccc3c3ccccc3c12
inactive: NCI-H23 lung 78.1% | NCI-H226 lung 61.3% | NCI-H322M lung 104% | HOP-62 NSCLC 57.9% | NCI-H460 lung 110% | HOP-92 NSCLC 28.1% | NCI-H522 lung 86.4% | A549/ATCC NSCLC 96.9% | 786-0 renal 36.6% | COLO 205 colon 108%

Cc1ccc2nc(COc3ccc(C(=O)NNC(=O)Nc4ccc(Cl)c(C(F)(F)F)c4)cc3)[nH]c2c1
inactive: NCI-H23 lung 25.9% | NCI-H226 lung 54.2% | NCI-H322M lung 22.3% | NCI-H460 lung 32.8% | NCI-H522 lung 41% | A549/ATCC NSCLC 17.1% | 786-0 renal 50.1% | COLO 205 colon 84.1%
active: HOP-62 NSCLC 6.46% | HOP-92 NSCLC -22.6%

O=C1Nc2ccccc2/C1=C/C(=O)c1cc2ccccc2oc1=O
active: NCI-H522 lung -34.9% | COLO 205 colon -15.4%
inactive: NCI-H23 lung 93.4% | NCI-H226 lung 93.7% | NCI-H322M lung 102% | HOP-62 NSCLC 101% | NCI-H460 lung 108% | HOP-92 NSCLC 119% | A549/ATCC NSCLC 106% | 786-0 renal 117%

Cc1cccc(NCC(=O)N2CCN(c3ncnc4c3cnn4-c3ccccc3)CC2)c1
inactive: NCI-H23 lung 58.4% | NCI-H226 lung 54.5% | NCI-H322M lung 69.3% | HOP-62 NSCLC 67.4% | NCI-H460 lung 65% | HOP-92 NSCLC 50.6% | A549/ATCC NSCLC 65.3% | 786-0 renal 80.8% | COLO 205 colon 97.4%
active: NCI-H522 lung -6.93%

CC(C)(C)C(=O)C1CC(C#N)=C2C=Cc3c(ccc4ccccc34)N21 (stereo not given)
inactive: NCI-H23 lung 89.2% | NCI-H226 lung 77% | NCI-H322M lung 101% | HOP-62 NSCLC 88.3% | NCI-H460 lung 97.8% | HOP-92 NSCLC 70.7% | NCI-H522 lung 83.9% | A549/ATCC NSCLC 81.2% | 786-0 renal 76.6% | COLO 205 colon 93.6%

COc1ccc2nc(NC(=O)c3ccc(N(C)C)cc3)sc2c1
inactive: NCI-H23 lung 66.2% | NCI-H226 lung 56.9% | NCI-H322M lung 64.7% | HOP-62 NSCLC 92% | NCI-H460 lung 65.9% | HOP-92 NSCLC 112% | NCI-H522 lung 67.7% | A549/ATCC NSCLC 54.9% | 786-0 renal 85% | COLO 205 colon 89.5%

O=C(Nc1ccc(-c2ccc3c(c2)NC(=O)/C3=C\c2ccc[nH]2)cc1)Nc1cccc(Cl)c1
inactive: NCI-H322M lung 14.1% | HOP-92 NSCLC 41.5%
active: NCI-H23 lung -57.4% | NCI-H226 lung 2.01% | HOP-62 NSCLC -29.6% | NCI-H460 lung 1.16% | NCI-H522 lung -51.7% | A549/ATCC NSCLC -3.34% | 786-0 renal -41.6% | COLO 205 colon -58.6%

CNS(=O)(=O)N1CCc2c(Br)c3c(c(OC)c2C1CCc1ccccc1)OCO3 (stereo not given)
inactive: A549/ATCC NSCLC 16.6%
active: NCI-H23 lung -19.5% | NCI-H226 lung -70.3% | NCI-H322M lung 4.7% | HOP-62 NSCLC -18.6% | NCI-H460 lung -67.7% | HOP-92 NSCLC -54.3% | NCI-H522 lung -12.3% | 786-0 renal -44.9% | COLO 205 colon -51.3%

N#C/C(=C/c1ccc([N+](=O)[O-])cc1)c1nnc(NC(=O)c2ccc(-n3c(=O)[nH]c4ccccc4c3=O)cc2)s1
inactive: NCI-H23 lung 91.9% | NCI-H226 lung 87.8% | NCI-H322M lung 97.5% | HOP-62 NSCLC 85.6% | NCI-H460 lung 79.2% | HOP-92 NSCLC 101% | NCI-H522 lung 108% | A549/ATCC NSCLC 102% | 786-0 renal 104% | COLO 205 colon 122%

Cn1cc(Nc2ncnc(-c3ccc(N4CCCC4)c(C#N)c3)n2)cn1
active: NCI-H522 lung 8.98%
inactive: NCI-H23 lung 86% | NCI-H226 lung 60.6% | NCI-H322M lung 50.5% | HOP-62 NSCLC 90.3% | NCI-H460 lung 50.1% | HOP-92 NSCLC 97.6% | A549/ATCC NSCLC 83.7% | 786-0 renal 59.8% | COLO 205 colon 72%

N/C(=N\c1nc2ccccc2s1)NC(=O)Nc1ccccc1F
inactive: NCI-H23 lung 19.9% | NCI-H226 lung 46.2% | NCI-H322M lung 54.5% | NCI-H460 lung 30.2% | HOP-92 NSCLC 19.3% | A549/ATCC NSCLC 47.5% | 786-0 renal 17.7%
active: HOP-62 NSCLC 0.224% | NCI-H522 lung -45.5% | COLO 205 colon -33%

COc1cc(C2C(C(=O)OCc3ccccc3)=C(C)Nc3nc4ccccc4n32)cc(OC)c1OC (stereo not given)
active: NCI-H226 lung -37.3% | HOP-92 NSCLC -0.272% | NCI-H522 lung -7% | 786-0 renal -66.1%
inactive: NCI-H23 lung 45.8% | NCI-H322M lung 40.9% | HOP-62 NSCLC 31.1% | NCI-H460 lung 16% | A549/ATCC NSCLC 34.9% | COLO 205 colon 52.5%

N#CC1=C(c2ccco2)Nc2c(c(-c3ccccc3)nn2-c2ccccc2)C12C(=O)Nc1ccc(Cl)cc12 (stereo not given)
active: NCI-H226 lung -9.04% | HOP-62 NSCLC -47.9% | NCI-H460 lung 0.156% | HOP-92 NSCLC -0.851% | NCI-H522 lung 0.0636% | A549/ATCC NSCLC -37.1% | 786-0 renal -14.5%
inactive: NCI-H23 lung 45.6% | NCI-H322M lung 50.7% | COLO 205 colon 79.6%

Cc1ccc(C2CC(c3ccc(NC(=O)Nc4ccccc4)cc3)=NN2c2ccc(S(N)(=O)=O)cc2)cc1 (stereo not given)
active: NCI-H23 lung -95.8% | NCI-H226 lung -80.4% | NCI-H322M lung -96.5% | HOP-62 NSCLC -72.9% | NCI-H460 lung -86.1% | HOP-92 NSCLC -81.3% | NCI-H522 lung -84% | A549/ATCC NSCLC -61.4% | 786-0 renal -87.9% | COLO 205 colon -66.3%

N#C/C(=C/c1ccc(Cl)cc1)c1nnc(NC(=O)c2ccc(-n3c(=O)[nH]c4ccccc4c3=O)cc2)s1
active: NCI-H226 lung 2.1%
inactive: NCI-H23 lung 28.6% | NCI-H322M lung 59.5% | HOP-62 NSCLC 26.6% | NCI-H460 lung 10.1% | HOP-92 NSCLC 39.3% | NCI-H522 lung 46.4% | A549/ATCC NSCLC 69.8% | 786-0 renal 48.1% | COLO 205 colon 68.1%

CCCCCCCCCCCCCCCCCC(=O)Nc1ccc(OC)cc1
inactive: NCI-H23 lung 105% | NCI-H226 lung 103% | NCI-H322M lung 102% | HOP-62 NSCLC 101% | NCI-H460 lung 109% | HOP-92 NSCLC 102% | NCI-H522 lung 88.2% | A549/ATCC NSCLC 104% | 786-0 renal 102% | COLO 205 colon 120%

CCCCCCCCc1cccc(CC(=O)Nc2ccc(C)cc2C(=O)O)c1
inactive: NCI-H23 lung 59.3% [25 µM] | NCI-H226 lung 65.3% [25 µM] | NCI-H322M lung 62.7% [25 µM] | HOP-62 NSCLC 54.8% [25 µM] | NCI-H460 lung 20.4% [25 µM] | HOP-92 NSCLC 83.8% [25 µM] | NCI-H522 lung 38.7% [25 µM] | A549/ATCC NSCLC 31.4% [25 µM] | 786-0 renal 34.1% [25 µM] | COLO 205 colon 59.1% [25 µM]

CC1=C(C(=O)OCc2ccccc2)C(c2cccc3ccccc23)n2c(nc3ccccc32)N1 (stereo not given)
active: NCI-H460 lung 9.99% | NCI-H522 lung -42.2%
inactive: NCI-H23 lung 46.4% | NCI-H226 lung 19.4% | NCI-H322M lung 36.6% | HOP-62 NSCLC 38.3% | HOP-92 NSCLC 64.6% | A549/ATCC NSCLC 33.9% | 786-0 renal 30.3% | COLO 205 colon 13.9%
